Source: article PMC4336329 (PLoS ONE, 2015)
About 14,000 (4.5%) of roughly 310,000 compounds showed an effect of 50% or more. Effects have a minus sign here. The list comes from a sample in which strong results are over-represented; it also holds similar structures and randomly drawn compounds.

target: human ether-à-go-go-related gene (hERG) potassium channel (human, UniProt Q12809); assay: primary screen, population patch clamp on CHO cells stably expressing hERG; higher = less effect of the substance
Sequence (Q12809 whole entry, looked up): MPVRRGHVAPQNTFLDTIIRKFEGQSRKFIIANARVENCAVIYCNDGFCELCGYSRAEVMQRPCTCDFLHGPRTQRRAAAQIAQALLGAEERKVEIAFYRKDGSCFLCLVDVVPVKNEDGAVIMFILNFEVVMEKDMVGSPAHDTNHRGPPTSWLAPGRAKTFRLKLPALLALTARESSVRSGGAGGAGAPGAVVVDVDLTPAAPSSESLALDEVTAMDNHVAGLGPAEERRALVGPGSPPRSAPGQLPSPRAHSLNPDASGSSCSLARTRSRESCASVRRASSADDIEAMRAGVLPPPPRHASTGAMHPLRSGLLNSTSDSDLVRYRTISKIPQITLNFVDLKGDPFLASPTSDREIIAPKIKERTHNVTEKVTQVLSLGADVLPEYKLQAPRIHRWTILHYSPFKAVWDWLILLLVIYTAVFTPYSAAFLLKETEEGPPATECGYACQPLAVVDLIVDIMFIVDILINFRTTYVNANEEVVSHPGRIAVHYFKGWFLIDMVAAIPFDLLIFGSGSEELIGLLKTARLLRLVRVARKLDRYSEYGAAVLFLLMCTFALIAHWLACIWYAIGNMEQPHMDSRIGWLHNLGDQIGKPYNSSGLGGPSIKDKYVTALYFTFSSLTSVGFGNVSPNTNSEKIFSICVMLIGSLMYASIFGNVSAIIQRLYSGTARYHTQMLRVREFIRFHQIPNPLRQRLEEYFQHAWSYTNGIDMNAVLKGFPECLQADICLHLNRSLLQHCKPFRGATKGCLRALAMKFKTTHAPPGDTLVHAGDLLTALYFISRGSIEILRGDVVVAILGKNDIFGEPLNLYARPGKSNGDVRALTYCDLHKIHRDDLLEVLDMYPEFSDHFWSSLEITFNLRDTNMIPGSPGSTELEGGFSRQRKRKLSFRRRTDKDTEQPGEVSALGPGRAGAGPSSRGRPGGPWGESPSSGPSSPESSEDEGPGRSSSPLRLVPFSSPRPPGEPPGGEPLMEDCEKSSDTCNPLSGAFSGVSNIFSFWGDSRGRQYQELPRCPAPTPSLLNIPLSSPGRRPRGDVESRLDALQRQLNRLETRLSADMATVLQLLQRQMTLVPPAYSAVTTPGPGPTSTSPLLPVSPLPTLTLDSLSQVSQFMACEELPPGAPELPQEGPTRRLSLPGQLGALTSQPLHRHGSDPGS
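Note: peak tail current of the secondary pulse compared with the same well before compound.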

Structure (SMILES) | hERG current change (%, negative = inhibition) at 10uM [%]
CCCNC(=S)N1CCC(C(=O)c2ccc3c(c2)OCCO3)CC1 | -28.9
COC(=O)CCCC(=O)N1CCCC(CCC(=O)NCc2ccc(F)c(F)c2)C1 (stereo not drawn) | 0.17
Cc1nc(Nc2ccc3c(c2)OCCO3)c2c(C)c(C)sc2n1 | -18.5
C=CCc1c(C)nc(C)nc1N/N=C/c1ccc(F)cc1 | -30.9
Cc1cccc(N2C(S)=C(C#N)C(=O)NC2c2cccs2)c1 (stereo not drawn) | 13
CCOc1ccc(CC(=O)Nc2ccc(S(=O)(=O)N3CCCC3)cc2)cc1 | 10.4
Clc1ccc(-c2cnc3ccccc3n2)cc1 | 9.07
C=CCc1ccccc1OCC(O)CN1CCN(CCO)CC1.Cl (stereo not drawn) | 11.3
CCOc1ccc(-n2nnnc2-c2nc3ccccc3s2)cc1 | 11.9
CC1CN(c2ccc([N+](=O)[O-])cn2)CC(C)O1 (stereo not drawn) | -19.7
COc1cccc2c1C(CO)N1C(C#N)C3CC(C(=O)O)C(C1C2)N3C (stereo not drawn) | 12.3
Cl.NCCSC1CC(=O)N(c2ccc(F)cc2)C1=O (stereo not drawn) | 17
O=C(Nc1ccc(F)cc1F)N1CCCN(c2ccc(C(F)(F)F)cn2)CC1 | -12.4
O=C(Nc1nc2c(F)cccc2s1)C1CC1 | -8.38
CNC(=O)c1nnc(Cc2ccc(F)cc2)o1 | 9.51
CCOC(=O)N1CCN(c2nc(C)c3c(n2)CCCC3=O)CC1 | 7.97
C=Cn1c(C(=O)O)ccc1-c1ccc(CC)cc1 | -5.29
COCC(=O)NC1CC(C)(C)Cc2c1cnn2-c1ccc(F)cc1 (stereo not drawn) | -64.9
COc1ccc(C(CNC(=O)C(CCSC)NC(=O)c2ccccc2Cl)N2CCCC2)cc1 (stereo not drawn) | -34.9
O=CN1CCN(C(C(=O)NC2CCCCC2)c2ccc(Cl)cc2)CC1 (stereo not drawn) | -15
COc1ccc(C[C@H]2CN3C(=NC[C@H]3C)N2CCNC(=O)c2ccc(C)c(Br)c2)cc1 | -72
COc1ccccc1NC(=S)N(CCN1CCCCCC1)Cc1cccs1 | -55.3

Structure (SMILES) | hERG current change (%, negative = inhibition) at 10uM [%]
CCCCNc1nc(N)nc(-c2cc(Cl)ccc2O)n1 | 20.9
Cc1ccc2c(Cl)cc(Cl)c(OCC(=O)NCCc3ccccn3)c2n1 | -42.7
Cc1ccc(C)c2[nH]c(=O)c(CN(CCN3CCCC3)C(=O)Nc3ccc(F)cc3)cc12 | -75.7
COc1ccc2c(-c3ccccc3)cc(SC(C)C(N)=O)nc2c1 (stereo not drawn) | 19.3
Cc1cccc(NC(=O)C2CCN(C(=O)c3ccc(F)cc3)CC2)n1 | -0.274
c1ccc2c(c1)nc(NC1CCCCC1)c1nncn12 | -35.2
COc1ccccc1Oc1cc(F)nc(N)n1 | 5.82
CC(C)(C)OC(=O)N[C@H](Cc1ccccc1)C(=O)N1CCC(C(=O)O)CC1 | 9.08
CN1/C(=C\C=N\O)C(C)(C)c2ccccc21 | 17.1
N#Cc1ccccc1Sc1ccccc1C(=O)Nc1ccc2ccccc2c1 | 15.8
Cc1ccc(NC(=O)CSCC(=O)NC2(C)CCS(=O)(=O)C2)cc1 (stereo not drawn) | 5.44
Cc1cc(C(=O)NCC(=O)OCC(=O)Nc2ccc(OC(F)F)cc2)ccc1[N+](=O)[O-] | -67.8
CC(C)c1[nH]nc2c1C1(CCN(Cc3ccccc3)CC1)C(C#N)=C(N)O2 | -25.5
CCCCN1C(N)=NC[C@@H]1Cc1ccccc1 | 0.376
C#CCOCCOCCOCCNc1nc(N2CCN(C(=O)Cn3cc(CCC[NH+]=C(N)N)nn3)CC2)nc(N2CCN(C(=O)[C@H](CCCC[NH3+])n3cc(CCCC)nn3)CC2)n1.[Cl-] | 7.39
CCN(CC(=O)Nc1cccc(F)c1)Cc1nc2ccccc2c(=O)[nH]1 | -31.7
CCOC(=O)c1c(N2CCN(c3ccccc3)CC2)cc(C)nc1C.O=C([O-])C(=O)[O-] | -72
CCOC(=O)N1CCN(C(=O)CN(c2cccc(C(F)(F)F)c2)S(=O)(=O)c2ccccc2)CC1 | -43.6
O=C(NC1CC(=O)N(c2ccc(Cl)cc2)C1)C1CC1 (stereo not drawn) | -18.2
CC(=O)c1ccc(N2CCN(C(=O)Cn3cnc(S(=O)(=O)N4CCCCC4)c3)CC2)cc1 | 7.48
CCOC(=O)C1(Cc2ccccc2)CCN(Cc2cccn2-c2cccnc2)CC1 | -39
CCCCn1c(N)nc2ccccc21.Cl | -8.47

Structure (SMILES) | hERG current change (%, negative = inhibition) at 10uM [%]
Cc1cc(C(=O)Nc2ccccc2C)n(-c2ccccc2)n1 | 16.5
N#Cc1ccccc1OCC(=O)Nc1ccc2c(c1)OCCCO2 | 3.08
Fc1ccc(-c2nnc(Cc3ccc(Cl)cc3)o2)cc1 | -16.7
COc1ccccc1OCC(=O)Nc1ccc2c(c1)C(=O)N(CC1CCCO1)C2=O (stereo not drawn) | -19.3
CCOC(=O)c1c(C)n(CCN2CCN(C)CC2)c2ccc(OC)cc12.Cl | -20.2
CCOC(CNC(=O)c1cccn2c(=O)c3c(C)c(C)sc3nc12)OCC | -12.5
Cn1c2ccccc2c2ncn(Cc3ccc(F)cc3)c(=O)c21 | 8
CC(=O)Nc1ccc(S(=O)(=O)N(c2cccnc2)S(=O)(=O)c2ccc(NC(C)=O)cc2)cc1 | -3.89
Cc1cc(C)n(-c2cc(N3CCN(S(=O)(=O)c4ccc(C)c(C)c4)CC3)ccc2[N+](=O)[O-])n1 | 15
CCOCCCNCc1cccc(OCc2ccc(F)cc2)c1 | -50.1
COc1ccccc1NC(=O)CSc1nnc(CNC(=O)COc2ccc(Cl)cc2)o1 | -43.7
Cc1ccc(C(=O)N2CCN(C34CC5CC(CC(C5)C3)C4)CC2)o1 | -29.4
O=C(CSc1nnc(-c2cccs2)n1-c1ccccc1)NCc1ccc2c(c1)OCO2 | -43.7
CC(=O)N1CC(=O)Nc2ccc(C)cc2C1c1ccccc1 (stereo not drawn) | 14.7
CCCCCCCCC1=NCCc2c1[nH]c1ccccc21.Cl | -79.2
Fc1ccc(CCNCc2ccc(Br)cc2)cc1 | -53.8
C=CCn1c(O)c(N=O)c2cc(C)ccc21 | -8.69
Cc1c2cnn(CC(=O)NCCCN3CCCCC3)c(=O)c2c(C)n1Cc1ccccc1 | 9.96
Cc1ccc(N(CC(=O)N2CCN(c3ccc(F)cc3)CC2)S(=O)(=O)c2c(C)noc2C)cc1 | -39.5
COc1ccc(-c2cc(-c3ccccc3)n3ncnc3n2)cc1 | -60.9
O=C(NC1CCCC1)c1cc(S(=O)(=O)N2CCOCC2)c(Cl)cc1Cl | -8.15
O=C(CN1CCCC1c1cccs1)Nc1cccc(S(=O)(=O)N2CCCC2)c1 (stereo not drawn) | -0.843

Structure (SMILES) | hERG current change (%, negative = inhibition) at 10uM [%]
Cc1ccc(C2C(N)C(=O)N2c2ccc(C)cc2)cc1 (stereo not drawn) | -5.54
O=C(NC1CCCCC1)c1cc(C2CC2)nn1-c1ccccc1 | -51.2
O=C1C2C3C=CC(C4CC34)C2C(=O)N1c1cccc2ccccc12 (stereo not drawn) | -0.113
Cc1ccc(N(Cc2ccccc2)C(=O)c2cccc(S(=O)(=O)N3CC(C)OC(C)C3)c2)cc1 (stereo not drawn) | -7.01
O=C(Nc1ccc(Cl)cc1)Nc1nc(-c2ccccc2)cs1 | 11.3
O=C(O)c1cccc(-n2c(-c3cnccn3)n[nH]c2=S)c1 | 20.4
Cc1cc(Cl)c(OCCCNC2CCCC2)c(Br)c1.O=C(O)C(=O)O | -56.9
Cc1ccc(CNc2ccc3c(c2)ncn3C(C)(C)C)cc1 | -72.5
CC(Oc1ccc2c(-c3ccccc3)cc(=O)oc2c1)C(=O)N1CCC[C@@H]1C(N)=O (stereo partly drawn) | 1.14
C=CCn1c(SCC(=O)NCc2ccco2)nnc1-c1ccc2ccccc2n1 | -28.2
COc1cccc(-c2ccc(NC(=O)C3CCCN(Cc4cnc(C)n4C)C3)cc2)c1 (stereo not drawn) | -74.3
O=C(O)C1CCN1C1CCCCC1 (stereo not drawn) | 5.54
Cc1ccc2cc(C(c3nnnn3C3CCCC3)N(Cc3ccccc3)Cc3ccco3)c(=O)[nH]c2c1 (stereo not drawn) | 10.7
Cc1csc2c(N3CCN(C(=O)Nc4ccc(OC(F)(F)F)cc4)CC3)ncnc12 | -32.9
Cc1cc(C(=O)NC2CC(C)(C)Cc3c2cnn3-c2cccc(F)c2)nn1C (stereo not drawn) | -2.79
O=C(CN1C2CCCC1CC(NC(=O)c1ccco1)C2)Nc1ccccc1 (stereo not drawn) | -45.2
Cc1ccc(S(=O)(=O)N(C)CCCC(=O)NC(C)(C)C)cc1 | 13.3
Cc1nn(-c2ccccc2)c2c1C(c1cccc([N+](=O)[O-])c1)N(c1ccccc1)C(=O)N2 (stereo not drawn) | 11.1
OCC1(CCOc2ccccc2)CCN(Cc2ccncc2)CC1 | -41.5
O=C(CNc1cccc(S(=O)(=O)N2CCCC2)c1)Nc1cccc(Br)c1 | -18.5
CC(=O)Nc1c(C(=O)O)oc2ccc(Cl)cc12 | 2.23
